PubChem BioAssay (NCI)
This is part of a sample that, as a whole, favours compounds with a hit. Of some 83,000 tested, about 20% had one in any assay.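 For each line, cells grew in 96-well plates with the test compound present at a single concentration for 48 hours.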 Active and inactive are the calls of the source. How the source made its calls: active means growth percent below 10; inactive means the rest.

tested on: HL-60(TB) leukemia; test: NCI-60 one-dose screen, 48 h (100 = growth as untreated, 0 = no growth, -100 = all killed); conditions: 10 µM unless noted

Row | SMILES | growth
1 | C[n+]1cccc(CC(=O)NO)c1 | 94.7% (inactive)
2 | COc1ccc(C(OCC2OC(n3ccc(NC(=O)c4ccccc4)nc3=O)C(O)C2O)(c2ccccc2)c2ccccc2)cc1 (stereo not given) | 22.9% (inactive)
3 | CC(C)(C)CC(C)(C)Nc1c(-c2c(O)c3ccccc3oc2=O)nc2sc3ccccc3n12 | 21.6% (inactive)
4 | Cn1cc(-c2noc(-c3cn(C)c4ncc(Br)cc34)n2)c2cc(Cl)ccc21 | 102% (inactive)
5 | NC(N)=N/N=C/c1ccc(Br)cc1 | -0.0458% (active)
6 | C=C1C(=O)O[C@H]2[C@H]1CC/C(COC(=O)N[C@@H](Cc1c[nH]c3ccccc13)C(=O)OC)=C\CC[C@@]1(C)O[C@@H]21 | -52.6% (active)
7 | c1ccc2cc(C[n+]3ccn(CCCCCCn4cc[n+](Cc5ccc6ccccc6c5)c4)c3)ccc2c1 | 87.9% (inactive)
8 | CC/C(Cc1ccccc1)=C(\c1ccc(OCCCN(C)C)cc1)c1ccc(OC(=O)NCc2ccccc2)cc1 | 57.2% (inactive)
9 | O=C(CN1C=NC2C(N3CCOCC3)=NC=NC21)c1cccc2ccccc12 (stereo not given) | 103% (inactive)
10 | COc1cccc(CCC(=O)c2cc3c(N)c(C(=O)Nc4ccccc4)sc3nc2C)c1 | 6.59% (active)
11 | COc1ccc2oc(=O)cc(C3c4ccc([nH]4)C(c4cc(=O)oc5ccc(OC)cc45)c4ccc([nH]4)C(c4cc(=O)oc5ccc(OC)cc45)c4ccc([nH]4)C(c4cc(=O)oc5ccc(OC)cc45)c4ccc3[nH]4)c2c1 (stereo not given) | -14.5% (active)
12 | O=C(Nc1ccccc1)Nc1ccc(Nc2ncnc3sc4c(c23)CCCC4)cc1 | 97% (inactive)
13 | O=C(NCCO)C(F)(F)F | 103% (inactive)
14 | CCOC(=O)/C(C#N)=C/c1cccc(C)c1 | 86.4% (inactive)
15 | N#Cc1c(-c2ccc(Cl)cc2)cc(-c2cc(O)ccc2O)nc1N | 68.2% (inactive)
16 | Cc1nc2cc(Nc3nc(NCCN)nc(Nc4ccc(F)cc4)n3)ccc2n1Cc1ccccc1 | -21.5% (active)
17 | COc1ccc2[nH]c(-c3ccccc3)cc2c1 | 60.7% (inactive)
18 | FC(F)(F)c1ccc(-c2cnc(Cl)nc2NC2CCCCCC2)cc1 | -6.33% (active)
19 | CCCCc1nc(Cl)c(C2CC(c3ccc(Cl)cc3)=NN2c2cc(Cl)cc(Cl)c2)[nH]1 (stereo not given) | 35.4% (inactive)
20 | O=C1C(Cl)=C(SC2=NCCN2)C(=O)c2ccccc21 | 81.4% (inactive)

Row | SMILES | growth
21 | COc1ccc(C2=NN(C(C)=O)C(c3ccc(Oc4ccnc5cc(Cl)ccc45)c(OC)c3)C2)cc1 (stereo not given) | 78.4% (inactive)
22 | CCN(CC)CCN1CNC(=S)NC1 | 78.8% (inactive)
23 | CS(=O)(=O)c1ccc(-c2[nH]c3ccc(F)cc3c2/C=N/NC(N)=S)cc1 | -50.2% (active)
24 | CCCCOC(=O)c1cc(O)c(O)c(O)c1 | 24.7% (inactive)
25 | O=C(COCc1c(-c2ccccc2)no[n+]1[O-])Nc1ccc(C(=O)/C=C/c2ccc3c(c2)OCO3)cc1 | 88.7% (inactive)
26 | Cc1cc2c(C(C)C)c(O)c(O)c(C=NCCCCC(=O)O)c2c(O)c1-c1c(C)cc2c(C(C)C)c(O)c(O)c(C=NCCCCC(=O)O)c2c1O | 42.6% (inactive)
27 | Nc1nc(Nc2ccccc2)n[nH]1 | 97.7% (inactive)
28 | COc1nc2ccccc2cc1-c1nc2c(cnn2-c2ccc(Br)cc2)c(=O)[nH]1 | 8.57% (active)
29 | COC(=O)C1=Nc2ccc(F)cc2/C1=C\c1sc(Nc2ccc(O)cc2)nc1O | 54.8% (inactive)
30 | C=CCCC1(C)NC(=O)NC1=O (stereo not given) | 97.7% (inactive)
31 | O=[N+]([O-])c1cc(Br)cc2c1[nH]c1ccc(Br)cc12 | 85% (inactive)
32 | COc1cc2c(=O)n(CCN(C)C)c3c4cc5c(cc4ccc3c2cc1OC)OCO5 | 8.03% (active)
33 | COc1cc2c(Nc3ccc(Br)cc3F)ncnc2cc1OCC1CCN(C)CC1 | 0.964% (active)
34 | Nc1ccc(-c2nc3cc(Oc4ccc(Oc5ccc6[nH]c(-c7ccc(N)cc7)nc6c5)cc4)ccc3[nH]2)cc1 | 103% (inactive)
35 | Nc1c(C(=O)Nc2cccc3c2OCCO3)sc2nc3c(cc12)CN(Cc1ccccc1)CC3 | 19.1% (inactive)
36 | Nc1c(C(=O)Nc2cccc(Cl)c2)sc2ncc(Br)cc12 | 108% (inactive)
37 | CN1NC(c2ccccc2)NN(C)C1=O | 105% (inactive)
38 | CC(=O)OC[C@]12CC[C@@H](C(=O)CBr)[C@@H]1[C@H]1CC[C@@H]3[C@@]4(C)CC[C@H](OC(C)=O)C(C)(C)[C@@H]4CC[C@@]3(C)[C@]1(C)CC2 | 63.8% (inactive)
39 | C1=C\COCc2cc(ccc2OCCN2CCCC2)Nc2nccc(n2)-c2cccc(c2)COC/1 | -34.6% (active)
40 | COC(=O)c1nc(N)nc(C(=O)OC)c1C(=O)c1cccc2ccccc12 | 107% (inactive)
